Assay results reported in PubChem BioAssay (NCI).
About 83,000 compounds went through this panel and 20% of them were active in at least one assay; those are over-represented in the sample as a whole.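 Step 1: grow cells in 96-well plates. Step 2: add test compound at a single concentration. Step 3: incubate 48 h. Step 4: record percent growth.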 The source made the active and inactive calls. The calls were made as follows: active = growth percent below 10; inactive = the rest.

Key:
Assay in all cases: NCI-60 one-dose screen, 48 h (100 = growth as untreated, 0 = no growth, -100 = all killed)
Conditions in all cases: 10 µM unless noted
[1] = test system: NCI-H23 lung
[2] = test system: NCI-H226 lung
[3] = test system: NCI-H322M lung
[4] = test system: HOP-62 NSCLC
[5] = test system: NCI-H460 lung
[6] = test system: HOP-92 NSCLC
[7] = test system: NCI-H522 lung
[8] = test system: A549/ATCC NSCLC
[9] = test system: 786-0 renal
[10] = test system: COLO 205 colon
[11] = test system: DU-145 prostate
[12] = test system: K-562 leukemia
[13] = test system: MALME-3M melanoma
[14] = test system: MDA-MB-231 breast
[15] = test system: RXF 393 renal
[16] = test system: SF-268 CNS
[17] = test system: SF-295 CNS
[18] = test system: SF-539 CNS
[19] = test system: UACC-257 melanoma
[20] = test system: M14 melanoma

Measured: growth

O=C(Nc1ccccc1C(=O)N/N=C(\c1ccccc1)c1ccccn1)c1ccccc1
active: [4] 9.93% | [5] -0.498% | [7] 0.831% | [8] 9.7% | [9] 9.15% | [10] 5.09% | [18] 8.36% | [19] -10.4% | [20] -12.9%
inactive: [1] 24.9% | [2] 18.1% | [3] 29.1% | [6] 34.9% | [11] 14.1% | [12] 12.5% | [13] 35.1% | [14] 22.5% | [15] 21.4% | [16] 15.5% | [17] 17.9%

C=C1C(=O)O[C@H]2[C@H]1CC/C(COC(=O)NCc1ccc(Cn3c(=O)sn(CCCI)c3=O)cc1)=C\CC[C@@]1(C)O[C@@H]21
inactive: [1] 72.1% | [2] 77.9% | [3] 97.5% | [4] 96% | [5] 102% | [8] 95.5% | [11] 13% | [14] 10.9% | [16] 75% | [17] 99.3% | [18] 40% | [19] 28.8%
active: [6] -29.3% | [7] -68.2% | [9] 6.22% | [10] -45.8% | [12] 4.22% | [13] -75.5% | [15] -5.91% | [20] -42%

COc1cc(N=Nc2ccc(O)c3ncccc23)c2ncccc2c1
inactive: [1] 50.2% | [2] 64.6% | [3] 55.9% | [4] 42.7% | [5] 17.4% | [6] 32.4% | [7] 15.9% | [9] 24.3% | [10] 52.4% | [11] 31% | [12] 10.9% | [13] 35.5% | [14] 37.3% | [15] 52.5% | [16] 18.3% | [17] 67.8% | [18] 10.1% | [19] 74.4% | [20] 25.9%
active: [8] 8.08%

C/C=C(/C)C(=O)O[C@@H]1CC(C)(C)CC2C34OC(=O)[C@@]21CC[C@@]3(C)[C@]1(C)CCC2C(C)(C)C(=O)CC[C@]2(C)C1C[C@@H]4Cl (stereo not given in full)
inactive: [1] 95.4% | [2] 86.7% | [3] 98.2% | [4] 94.5% | [5] 97.7% | [6] 74.7% | [7] 93% | [8] 91% | [9] 90.4% | [10] 98.8% | [11] 104% | [12] 85.6% | [13] 90.8% | [14] 93.4% | [15] 108% | [16] 93% | [17] 97.3% | [18] 85% | [19] 89.8% | [20] 93.1%

NC(=O)c1c(NC(=O)/C=C/c2cccs2)sc2c1CCC(=O)C2
active: [7] -4.08%
inactive: [1] 17.4% | [2] 68.5% | [3] 101% | [4] 87.3% | [5] 58% | [6] 42.4% | [8] 74.9% | [9] 70.2% | [10] 55.5% | [11] 81.6% | [12] 14.3% | [13] 75.1% | [14] 24.6% | [15] 26.9% | [16] 22.5% | [17] 80.9% | [18] 16.3% | [19] 70.7% | [20] 24.8%

Clc1ccc(CNc2ccc3nc(CCC4CCCCC4)[nH]c3c2)cc1
active: [10] -63.3% | [12] 6.84%
inactive: [1] 66.4% | [2] 71.4% | [3] 87.9% | [4] 79% | [5] 60.6% | [6] 28.8% | [7] 54.8% | [8] 59.8% | [9] 58.9% | [11] 83.5% | [13] 31.4% | [14] 62.8% | [15] 52% | [16] 79% | [17] 73.4% | [18] 69.6% | [19] 71.4% | [20] 45%

COC(=O)c1nc(-c2ccccc2)oc1S(=O)(=O)N(C)CCO
inactive: [1] 90.9% | [2] 90.8% | [3] 94.6% | [4] 103% | [5] 105% | [6] 41.7% | [7] 32.7% | [8] 91.2% | [9] 57.9% | [10] 48% | [11] 65.4% | [12] 22.2% | [13] 69.6% | [14] 78.3% | [15] 64.8% | [16] 92.3% | [17] 104% | [18] 68.7% | [19] 63.8% | [20] 41.1%
